# Bioassay records from PubChem.
# Most compounds without a hit are left out; they make up all but 1.3% or so of the library.
# USP2a inhib: USP2a (human) protease inhibition; USP2a enzymatic assay, qHTS inhibition; Potency, µM (doses to about 38.3 µM), for inactives: at the highest dose activity change, negative = inhibition, actives largely listed as inhibitors; 60,000 compounds, 0.1% hits; further: potency means the concentration at half of the fitted maximal effect; nearly all actives have a fitted effect of over 60% in size
# Target sequence (O75604 whole entry, looked up): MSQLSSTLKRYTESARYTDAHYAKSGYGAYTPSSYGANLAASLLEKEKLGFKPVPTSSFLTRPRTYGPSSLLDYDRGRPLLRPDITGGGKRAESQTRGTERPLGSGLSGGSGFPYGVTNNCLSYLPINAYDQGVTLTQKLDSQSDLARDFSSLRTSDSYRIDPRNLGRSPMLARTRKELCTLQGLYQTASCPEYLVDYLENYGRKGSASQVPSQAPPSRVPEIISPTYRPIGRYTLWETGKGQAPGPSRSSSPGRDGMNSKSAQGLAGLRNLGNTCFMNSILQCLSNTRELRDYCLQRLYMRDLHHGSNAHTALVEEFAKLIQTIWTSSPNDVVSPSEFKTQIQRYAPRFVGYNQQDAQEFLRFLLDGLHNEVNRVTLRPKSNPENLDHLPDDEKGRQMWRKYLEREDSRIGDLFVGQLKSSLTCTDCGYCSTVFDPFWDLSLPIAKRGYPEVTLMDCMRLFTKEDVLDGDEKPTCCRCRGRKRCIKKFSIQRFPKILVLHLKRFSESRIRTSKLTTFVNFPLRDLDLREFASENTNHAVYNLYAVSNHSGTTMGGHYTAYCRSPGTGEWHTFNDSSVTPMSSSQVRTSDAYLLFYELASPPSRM
#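 Coupled readout: USP2-cleaved Ub-PLA2 (20nM final) turns over NBD C6-HPC (20uM final), Ex 460nm/Em 535nm after 2.5 h, time-zero read flagging artifacts. Enzyme (20nM final, pH 8.0 Tris) given 30 min RT with compound first; NEM defines full inhibition.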
# Epigenetic mod: epigenetic GFP locus derepression in mouse cells; AID 597; 68,000 compounds, 0.09% hits; mouse C127i GFP locus derepression, cytometry, 30 h; Potency, µM (series often up to 46.1 µM), for inactives: at the highest dose GFP derepression (activation); further: % of control where 0% means no effect
#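 Murine C127i mammary cells carrying a silenced, stably integrated CMV-driven GFP reporter were treated with compound for 30 hours at 37 C. After PBS washes, GFP-positive cells were counted by laser-scanning microplate cytometry.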
# Hsp90 Hop PPI: changes Hsp90-Hop TPR2A binding signal, up or down | Potency, µM (series often up to 57 µM), for the others: at the top dose activity change, negative = inhibition | 71,000 compounds, 0.44% hits | AlphaScreen TPR2A-His6 binding biotin-Hsp90 C-terminal peptide | AID 595; active means well fitted curve in either direction with a large enough effect; inconclusive means small, poorly fitted or top-dose-only effect, or another doubt; further: potency means the concentration at half of the fitted maximal effect; on the % scale 0 is the no-effect control and ±100 the full control effect
# HBB splicing: modulators of hemoglobin beta chain splicing | 65,000 compounds, 0.06% hits | Potency, µM (top dose mostly 46.1 µM), inactives show at the top dose activation, most hits filed as activators | AID 925 | HBB splicing reporter cell assay, activation; EGFP reporter with mutant IVS2-654 intron; response scale: normalised to 500 nM splice-correcting PNA; further: potency means the concentration at half of the fitted maximal effect; 0% is about no effect
#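 Compounds were applied for 2 days to HeLa EGFP-654 cells, 500/well in Optimem with 2% FCS. The reporter's EGFP is disrupted by mis-splicing of beta-globin intron IVS2-654. Readout: summed well GFP fluorescence from 488 nm laser scanning; reference was 500 nM antisense […] 654 PNA.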
# Bst PK mod: modulators of Bacillus stearothermophilus pyruvate kinase; purified pyruvate kinase, luminescence ATP production; ribose 5-phosphate activator present at AC10; Potency, µM; 51,000 compounds, 1.2% hits; AID 361; in the data active means potency below about 11 µM; inconclusive means mostly about 12 µM to 25 µM;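 the screen sought inhibitors and activators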;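 further: potency means the concentration at half of the fitted maximal effect; scaled between full activation by ribose 5 phosphate and full inhibition by luteolin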
# UbGFP stabilizer: ubiquitin-GFP accumulation via proteasome inhibition; Ubiquitin-GFP reporter cells, proteasome inhibition, GFP fluorescence; response scale: untreated = 0%, 10 µM MG-132 = 100%; Potency, µM (series often up to 45.9 µM), without a hit: at the top dose activation (GFP accumulation), hits mostly activators; 67,000 tested, under 10 active; active means well fitted activation curve with a large enough effect, not every such curve was filed as active; inconclusive means small, poorly fitted or top-dose-only effect, or another doubt; inactive means no such curve, though single readings can be large or run the other way; further: potency means the concentration at half of the fitted maximal effect
#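 Proteasome block read as GFP accumulation: ubiquitin(G76V)-GFP U2OS cells exposed to compound (2.9 nM–46 uM) for 4 hr at 37 C. Normalization used untreated cells as 0% and 10 uM MG-132 as 100%; concentration-response curves fitted.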
# An asterisk follows results filed as active; i = inactive; ? = inconclusive; nt = not tested or not shown; [ ] = dose if it differs, or a comment. Unless noted, the call rests on the fitted dose curve; in most records, active means well fitted curve in the direction sought with a large enough effect; inconclusive means small, poorly fitted or top-dose-only effect, or another doubt; inactive means no such curve, though single readings can be large; an effect the other way counts as inactive or inconclusive.
SMILES,USP2a inhib,Epigenetic mod,Hsp90 Hop PPI,HBB splicing,Bst PK mod,UbGFP stabilizer
CN=c1scc(C)n1/N=C/c1ccc(O)cc1O,-7%,-2%,-29%,1%,1.1*,0%
Cc1cc(N2CCCCC2)n2ncc(-c3ccc(Cl)cc3)c2n1,-7%,0%,25µM*,3%[57.5 µM],i,1%
COc1cc(NC(=O)Nc2cccc(C(C)=O)c2)cc(OC)c1OC,22%,3%,0%,0%,>57,-2%
COc1ccccc1N1CCN(S(=O)(=O)c2ccccc2)CC1,-5%,2%,0%,1%,?,4%
CC1(C)CCC[C@@]2(C)[C@@H]1CC[C@]1(C)OC(=O)C[C@@H]21,nt,-2%[9.22 µM],?,nt,nt,5%
COc1cccc2cc(-c3cn4cccc(C)c4n3)c(=O)oc12,1%,0%,6%,0%,>57,1%
O=c1cc(-c2ccc(O)c(O)c2)oc2cc(O[C@@H]3O[C@@H](CO)[C@@H](O)[C@@H](O)[C@H]3O)cc(O)c12,nt,-5%[9.22 µM],-5%,nt,nt,5%
CCCN1C[C@@H](CSC)C[C@H]2c3cccc4[nH]cc(c34)C[C@@H]21,-20%,0%,-10%,-1%,nt,0%
COc1ccc(-c2nc3cnc(N4CCOCC4)nc3n(Cc3cccs3)c2=O)cc1,104%,-5%[9.22 µM],-7%,0%,nt,10%
CCCCCCCCCC(=O)N[C@@H](CN1CCOCC1)[C@@H](O)c1ccccc1,29%,-1%,-11%,0%,nt,5%
c1ccc2[nH]c(SCc3ccc(-c4nnco4)cc3)nc2c1,12%,-1%,-3%,4%,nt,-1%
COc1cccc(-c2cn3nc4c(nc3n2)CCCC4)c1,42%,-3%,2%,-3%[0.369 µM],4.6*,nt
C[C@@H]1O[C@@H](OC[C@@H]2O[C@@H](Oc3c(-c4ccc(O)c(O)c4)oc4cc(O)cc(O)c4c3=O)[C@H](O)[C@H](O)[C@@H]2O)[C@H](O)[C@H](O)[C@@H]1O,nt,-5%[9.22 µM],1%,nt,nt,3%
CCOc1ccc2nc(C(C)O)[nH]c2c1 (stereo not given),1%,0%,0%,1%,>57,0%
CC(C(=O)NCc1ccc2c(c1)OCO2)N1c2cccc3cccc(c23)S1(=O)=O (stereo not given),40%,1%,15%,-3%,0.94*,-7%
COCC(=O)Nc1ccc(-c2cn3cccnc3n2)cc1,-7%,-2%,-2%,-1%,nt,12%
O=C1NC(c2ccccn2)Nc2sc3c(c21)CCC3 (stereo not given),16%,-2%,32µM*,0%,nt,3%
C[C@@]12C(=O)OC(=O)[C@@]1(C)[C@H]1CC[C@@H]2O1,-4%,0%[9.22 µM],?,-1%,nt,0%
Nc1ncnc2c1ncn2[C@@H]1CCCO1,-6%,0%,-9%,1%,nt,-2%
Cc1ccc(C(=O)/C=C/Nc2ccccc2C(N)=O)o1,-8%,0%,-2%,0%,6.1*,2%
COc1cccc(-c2cc(C(F)(F)F)n3nc(N)nc3n2)c1,0%,6%,-8%,-1%,>57,-2%
O=C(NCc1ccc2c(c1)OCO2)c1c(F)c(F)c(F)c(F)c1F,-1%,-5%,1%,-2%,7.7*,-3%
c1ccc(-c2noc(-c3ccc4ccccc4c3)n2)cc1,-3%,0%,2%,1%,3.7*,-8%
COc1ccc(-c2nsc3c(N4CCCC4)ncnc23)cc1,-2%,0%,0%,nt,1.6*,7%
O=C(c1n[nH]c2ccccc12)N1CCN(S(=O)(=O)c2ccc3ccccc3c2)CC1,32%,6%,-5%,0%[57.5 µM],9.2*,1%
O=C(O)c1ccc(Cl)c(Cl)c1,nt,nt,-9%,-1%,nt,nt
CNC(=O)[C@@H]1O[C@@H](n2cnc3c(NCc4cccc(I)c4)ncnc32)[C@H](O)[C@@H]1O,17%,1%,0%,-1%,nt,-2%
c1ccc(-c2ccccn2)nc1,-1%,2%,13µM*,2%,nt,-5%
